# Assay outcomes as filed in PubChem.
# A selection: hits, their analogues and other compounds. The true share with any hit is near 2.3%.
# HTT aggregate = reduces HttQ103-GFP aggregates in PC12 cells. PC12 HttQ103-GFP aggregates, Acumen cytometry, 40 h. Potency, µM (doses to about 46.1 µM), for inactives: at the highest dose activity change, negative = inhibition, hits mostly inhibitors. 220,000 compounds, 1.1% hits. AID 1688; active = well fitted curve in the direction sought with a large enough effect; inconclusive = small, poorly fitted or top-dose-only effect, or another doubt; inactive = no such curve, though single readings can be large; an effect the other way counts as inactive or inconclusive; also: potency is read from the fitted curve at half-maximal effect; % is scaled to controls: 0 for no effect and ±100 for the full control effect; nearly all actives have a fitted effect of over 60% in size
#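 Quantitative HTS on tebufenozide-induced (100 nM) PC12 cells stably expressing polyQ103 Huntingtin exon 1–GFP. Reduction of bright GFP aggregates, detected by laser scanning cytometry after lysis, identified actives across the titration.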
# RGS12 GoLoco inh-1 = blocks human Gai1 binding to RGS12 GoLoco peptide, red readout | 230,000 compounds, 0.44% hits | P63096 | AID 880 | Potency, µM (highest dose often 61.6 µM), for inactives: at the highest dose activity, negative = inhibition, most hits filed as inhibitors | Gai1:RGS12 GoLoco peptide FP, rhodamine, 10 min; active = well fitted inhibition curve with a large enough effect, not every such curve was filed as active; inactive = no such curve, though single readings can be large or run the other way; also: potency is read from the fitted curve at half-maximal effect; % is scaled to controls: 0 for no effect and ±100 for the full control effect; nearly all actives have a fitted effect of over 30% in size
# HTT cytoprotect = protects HTT-Q103 PC12 cells, measured by ATP. Potency, µM (titrated, usually from 56.4 µM), without a hit: cytoprotection (ATP increase), usual class: activators. PC12 HTT-Q103 induced, cytoprotection, ATP luminescence, 40 h. 230,000 compounds, 0.14% hits; active = well fitted curve in the direction sought with a large enough effect; inconclusive = small, poorly fitted or top-dose-only effect, or another doubt; inactive = no such curve, though single readings can be large; an effect the other way counts as inactive or inconclusive; also: potency is read from the fitted curve at half-maximal effect; % of control where 0% means no effect; nearly all actives have a fitted effect of over 45% in size
#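 Readout: ATPlite luminescence (ATP level). Model: stable PC12, inducible Htt exon1 Q103-GFP. Inducer: tebufenozide, 100 nM final. Compounds: dose series. No G418 in medium.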
# Coupling enz = counter-screen for Giardia aldolase inhibitors: coupling enzyme system. activity change, negative = inhibition, % at 58.2 µM, hits read low. coupling enzyme system counterscreen, AmpLite Red fluorescence. 290,000 compounds, 0.67% hits; in the data active = activity change below about -30%; also: % is scaled to controls: 0 for no effect and ±100 for the full control effect
#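 Fluorescence at 525 nm excitation and 598 nm emission measured inhibition of the coupled detection system without aldolase. Compounds (at 57.5 uM final) were preincubated 10 min at room temperature with coupling enzyme reagent before a 20 min substrate/AmpLite Red step.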
# KDM4E inh = inhibitors of human JMJD2E histone demethylase. JMJD2E catalytic domain, FDH-coupled NADH fluorescence (FDH is formaldehyde dehydrogenase). Potency, µM (top dose mostly 57.1 µM), for the others: at the highest dose activity change, negative = inhibition, most hits filed as inhibitors. B2RXH2. 230,000 compounds, 1.6% hits. AID 2147; active = well fitted inhibition curve with a large enough effect, not every such curve was filed as active; inconclusive = small, poorly fitted or top-dose-only effect, or another doubt; inactive = no such curve, though single readings can be large or run the other way;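 also: potency is read from the fitted curve at half-maximal effect; 0% = wells with enzyme and -100% = buffer wells without enzyme; nearly all actives have a fitted effect of over 50% in size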
# VDR inhibitor = vitamin D3 receptor (human) inhibition; P11473; VDR-SRC2-3 peptide fluorescence polarization, 2 h; Potency, µM, inactives show max response, negative = inhibition, actives largely listed as inhibitors; 400,000 compounds, 0.93% hits; AID 504847; active = well fitted curve in the direction sought with a large enough effect; inconclusive = small, poorly fitted or top-dose-only effect, or another doubt; inactive = no such curve, though single readings can be large; an effect the other way counts as inactive or inconclusive; also: potency is read from the fitted curve at half-maximal effect; % is scaled to controls: 0 for no effect and ±100 for the full control effect
#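 The screen uses fluorescence polarization to detect compounds that interfere with recruitment of the SRC2-3 coactivator peptide to VDR; plates are read after 2 h at room temperature.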
# RGS12 GoLoco inh-2 = disrupts Gai1 binding to human RGS12 GoLoco peptide. shares compounds with RGS12 GoLoco inh-1. Potency, µM (doses to about 57.1 µM), without a hit: at the highest dose activity, negative = inhibition, most hits filed as inhibitors. 110 compounds, 50% hits. Gai1/rhodamine-RGS12 GoLoco peptide fluorescence polarization; active = well fitted curve in the direction sought with a large enough effect; inconclusive = small, poorly fitted or top-dose-only effect, or another doubt; inactive = no such curve, though single readings can be large; an effect the other way counts as inactive or inconclusive
# Casp1 catalase = caspase-1 inhibition with catalase present; 30 tested, under 10 active; caspase-1 Ac-WEHD-AFC fluorescence rate, catalase buffer; shares compounds with Coupling enz; Potency, µM (series often up to 57.5 µM), without a hit: at the top dose activity change, negative = inhibition, usual class: inhibitors; AID 888
# CASP1 inh CRC = blocks human caspase-1 activity in concentration-response; shares compounds with Coupling enz; purified caspase-1, fluorogenic substrate cleavage; Potency, µM (highest dose often 57.5 µM), for inactives: at the highest dose activity change, negative = inhibition, hits mostly inhibitors; 60 compounds, 20% hits; AID 896
# Casp7 confirm = confirmation of allosteric or competitive inhibitors of human caspase-7; shares compounds with Coupling enz; 60 tested, under 10 active; recombinant caspase-7, fluorogenic substrate cleavage; Potency, µM (titrated, usually from 57.5 µM), inactives show at the highest dose activity change, negative = inhibition, actives largely listed as inhibitors; AID 897; active = well fitted inhibition curve with a large enough effect in the main read-out, with a control signal flat, not every such curve was filed as active; inconclusive = small, poorly fitted or top-dose-only effect, or a change in a side signal; inactive = no such curve, though single readings can be large or run the other way
# CASP7 redox cys = inhibits caspase-7 in cysteine buffer, redox counter-screen; shares compounds with Coupling enz; caspase-7 enzyme with cysteine, fluorogenic substrate, redox counterscreen; Potency, µM (top dose mostly 57.5 µM), without a hit: at the top dose activity change, negative = inhibition, actives largely listed as inhibitors; 60 tested, under 10 active; AID 908
# CASP7 redox cat = caspase-7 inhibition with catalase present; shares compounds with Coupling enz; Caspase-7 Ac-DEVD-AFC fluorescence rate, catalase buffer; Potency, µM (doses to about 57.5 µM), inactives show at the highest dose activity, negative = inhibition, actives largely listed as inhibitors; 30 tested, under 10 active; AID 909
# Casp1 cysteine = inhibits caspase-1 in cysteine buffer, redox counter-screen | shares compounds with Coupling enz | recombinant caspase-1, fluorogenic substrate, cysteine buffer | Potency, µM (doses to about 57.5 µM), inactives show at the top dose activity change, negative = inhibition, most hits filed as inhibitors | 60 tested, under 10 active
# * hit, by the source's call; u = inconclusive; x = not tested or not shown; [ ] = remark or other dose. Unless noted, calls follow the shape of the dose curve; as a rule, active = well fitted inhibition curve with a large enough effect in the main read-out, with a control signal flat; inconclusive = small, poorly fitted or top-dose-only effect, or a change in a side signal; inactive = no such curve, though single readings can be large or run the other way.
SMILES,HTT aggregate,RGS12 GoLoco inh-1,HTT cytoprotect,Coupling enz,KDM4E inh,VDR inhibitor,others
CCC(CO)(C(=O)OC1C[N+]2(C)CCC1CC2)c1ccccc1 (stereo not drawn),-33%,16µM*,-47%,3,-27%,7%,RGS12 GoLoco inh-2=16µM*
CSSC,x,4%,-10%,x,x,x,
CC[C@@]1(O)CC(O)c2c(cc3c(c2O)C(=O)c2c(O)ccc(O)c2C3=O)C1C(=O)OC (stereo partly drawn),x,2.8µM*,-270%,-16,13µM*,u,RGS12 GoLoco inh-2=5µM*
CCCCCCNC(=O)N[C@@H](Cc1ccc(O)cc1)C(=O)NCCC[C@H]1CN2C(=NC[C@H]2C)N1CC1CCC1,-27%[9.22 µM],-34%,1%[10 µM],0,6%,-12%,
Cc1ccccc1-n1c(O)c(/C=C2/C(c3ccccc3)=Nc3ccccc32)c(=O)[nH]c1=O,-5%,110%,-38%[1.9 µM],-1,2%,89µM*,
Cc1cc(C)c(-n2c(O)c(/C=N/NC(=O)c3ccncc3)c(=O)[nH]c2=O)c(C)c1,17%[9.22 µM],83%,20%[10 µM],0,14µM*,3%,
C[C@H]1C(=O)O[C@H]2CCN3CC=C(COC(=O)[C@](C)(O)[C@@]1(C)O)[C@H]23,x,x,-18%,x,x,x,
COC1=C[C@H]2[C@@H]3Cc4ccc(OC)c(O)c4[C@@]2(CCN3C)CC1=O,x,x,15%,x,x,x,
CC(=O)Nc1cc([As](=O)(O)O)ccc1O,5%,12%,-9%,4,5%,3%,
C[N+]1(C)CCCCC1COC(=O)C(O)(c1ccccc1)c1ccccc1 (stereo not drawn),31%,x,42%,x,x,7%,
COc1cc2c(cc1O)-c1c(O)c(OC)cc3c1[C@H](C2)N(C)CC3,x,-13%,-3%[1.9 µM],-28,u,x,CASP1 inh CRC=-14%;Casp7 confirm=-5%;CASP7 redox cys=-6%;Casp1 cysteine=3%
CC(C)C[C@H]1C(=O)N2CCC[C@H]2[C@]2(O)O[C@](NC(=O)C3C=C4c5cccc6[nH]c(Br)c(c56)C[C@H]4N(C)C3)(C(C)C)C(=O)N12 (stereo partly drawn),x,x,x,x,x,-2%,
C[C@]12Cc3cn4c(nc3C=C1CC[C@H]1[C@@H]2CC[C@@]2(C)[C@H]1CC[C@@]2(O)C#N)nc1ccccc14,x,x,-1%[1.9 µM],x,x,x,CASP1 inh CRC=u;Casp7 confirm=u;CASP7 redox cys=u;Casp1 cysteine=u
O=C1C(Cl)=C(N2CCOCC2)C(=O)N1c1ccccc1F,x,x,x,2,x,14µM*,
CCCCC/C=C\C/C=C\CCCCCCCCCC(=O)NCCc1ccc(O)c(O)c1,x,-3%,-48%,1,-3%,-2%,
Oc1ccc2c3c1OC1C(O)CC[C@]4(O)C(C2)N(CC2CCC2)CC[C@]314 (stereo partly drawn),x,28µM*,-15%,0,3%,0%,RGS12 GoLoco inh-2=1%
NS(=O)(=O)c1ccc(-c2ccc(C=C3C(=O)NC(=S)NC3=O)o2)cc1,x,x,x,0,x,x,
CCC1(CCCC(=O)c2ccc(F)cc2)C(=O)NC(=S)NC1=O,-4%,2µM*,3%[10 µM],3,0%,-15%,
CCCCC(=O)N/N=C/c1c(O)n(Cc2ccco2)c(=O)[nH]c1=O,-1%,28%,-3%[10 µM],3,25µM*,-20%,
CCCCn1c(O)c(/C=N/NC(=O)c2ccncc2)c(=O)[nH]c1=O,-13%[9.22 µM],-4%,19%[10 µM],0,8.9µM*,-2%,
COc1ccc(C2=NCC(=O)N(CC(=O)NCc3ccco3)c3sc4c(c32)CCCC4)cc1,2%,1%,-5%,1,5%,5%,
Nc1ccccc1O.O.O=C(O)[C@H]1[O][Sb][O][C@H]1C(=O)O,x,5%[14.2 µM],22%[10 µM],x,x,x,
N[C@H](Cn1cc(I)c(=O)[nH]c1=O)C(=O)O,x,x,-13%[1.9 µM],x,x,x,
CCC(=NCc1ccco1)c1c(O)n(C)c(=O)n(C)c1=O,9%[9.22 µM],-4%,4%[10 µM],-1,6%,7%,
Cn1ncnc2c(=O)n(C)c(=O)nc1-2,5µM*,-14%,-88%,-94*,4µM*,-6%,Casp1 catalase=1.1µM*;CASP1 inh CRC=2µM*;Casp7 confirm=4µM*;CASP7 redox cys=-17%;CASP7 redox cat=u;Casp1 cysteine=-15%
C[n+]1c(-c2ccccc2)c2cc(N)ccc2c2ccc(N)cc21,x,x,x,-39*,x,-16%,
Cc1ccc(C(O)(c2ccc(C)c(C)c2)C2CN3CCC2CC3)cc1C (stereo not drawn),x,x,x,3,x,23%,
